Sampled rows, rich in hits. Any-hit rate of the full collection: about 7.5%.
B2AR arrestin – beta2AR (human) beta-arrestin recruitment activity | P07550 | beta-arrestin recruitment to beta2AR, cell-based reporter | Potency, µM (top dose mostly 46.1 µM), most hits filed as activators | hit rate 0.02% among 330,000 | AID 492947; note: nearly all actives have a fitted effect of over 65% in size
Target sequence (P07550 whole entry, looked up): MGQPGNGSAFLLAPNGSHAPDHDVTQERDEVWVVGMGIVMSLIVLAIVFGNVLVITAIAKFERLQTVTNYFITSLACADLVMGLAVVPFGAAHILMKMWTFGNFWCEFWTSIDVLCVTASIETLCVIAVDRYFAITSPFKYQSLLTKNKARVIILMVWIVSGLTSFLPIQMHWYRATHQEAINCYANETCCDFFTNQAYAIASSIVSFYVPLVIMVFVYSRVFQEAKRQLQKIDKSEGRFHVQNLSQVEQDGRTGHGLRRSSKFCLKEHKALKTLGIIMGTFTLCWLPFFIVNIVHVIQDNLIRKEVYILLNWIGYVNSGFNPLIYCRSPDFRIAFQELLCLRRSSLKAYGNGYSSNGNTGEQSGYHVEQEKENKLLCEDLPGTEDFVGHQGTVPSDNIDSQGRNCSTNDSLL
RORg inh – ROR gamma (mouse) transcription inhibition | P51450 | Drosophila S2 Gal4-RORgamma UAS-luciferase reporter, 20 h | hit rate 5.4% among 310,000 | AID 2551 | Potency, µM (series often up to 53.6 µM), hits mostly inhibitors; note: nearly all actives have a fitted effect of over 60% in size
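Stably transfected Drosophila Schneider cells are the test system, with ROR gamma fused to Gal4 and luciferase under UAS control; luminescence is read after 20 hr of 700 uM copper sulfate induction at ambient temperature.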
VP16 counter – Gal4-VP16 reporter inhibition counter-screen; Drosophila S2 Gal4-VP16 UAS-luciferase, luminescence, 20 h; Potency, µM (titrated, usually from 53.6 µM), usual class: inhibitors; AID 2546; hit rate 3.5% among 310,000;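 note: Gal4-VP16 expression switched on by copper sulfate through the metallothionein promoter; nearly all actives have a fitted effect of over 50% in size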
ELG1 repair inh – ELG1-dependent DNA repair inhibition | hit rate 2.3% among 330,000 | HEK293T ELG1-luciferase reporter, luminescence, 16 h; DNA damage induced by 5-fluorouridine | Potency, µM (doses to about 46.1 µM), hits mostly inhibitors; note: nearly all actives have a fitted effect of over 55% in size
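Overnight (16 hr) co-exposure of 2,000 cells/well to 5-fluorouridine and compound at 37 °C preceded detection. Luciferase was quantified via ONE-Glo luminescence; loss of signal denotes inhibition.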
TSHR antagonist – antagonists of human thyroid stimulating hormone receptor; P16473; TSHR-expressing cells, TSH-stimulated cAMP HTRF, 2 h; active compounds read low; activity change, negative = inhibition, % at 11.5 µM; hit rate 0.2% among 330,000; AID 504810;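 active = activity change below a set negative limit, meaning inhibition stronger than a set level, cut at about -70% in these data; inconclusive = activity change between two set negative limits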
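TSHR-expressing cells, 200/well, pre-treated with compound, then stimulated with EC80 TSH (4nM final) for 2 hours at 37 deg C. cAMP measured by competitive HTRF: anti-cAMP cryptate antibody in lysis buffer plus cAMP-d2, read after 30 minutes at room temperature.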
Large screens that a line does not name were inactive. Unless noted, calls come from the whole dose curve; as a rule, active = well fitted curve in the direction sought with a large enough effect; inconclusive = small, poorly fitted or top-dose-only effect, or another doubt; inactive = no such curve, though single readings can be large; an effect the other way counts as inactive or inconclusive.

COc1ccc([C@H]2CC(=O)C=C(c3ccnc4ccc(Cl)cc34)C2)cc1	none (no result: RORg inh, VP16 counter)
CC(C)C[C@@H](CC(=O)N[C@@H](CCC(=O)O)CC(=O)O)NC(=O)[C@@H]1CCCC[C@H]1NC(=O)C[C@@H](NC(=O)C[C@H](Cc1ccccc1)NC(=O)[C@@H]1CCCC[C@H]1N)C(C)C	none (no result: B2AR arrestin, ELG1 repair inh, TSHR antagonist)
CCN(CC)C(=O)CSC1=C(C#N)C(c2ccco2)C(C(=O)OCCOC)=C(C)N1 (stereo unspecified)	VP16 counter inconclusive, ELG1 repair inh inconclusive
COc1cc(OC)cc(-c2nnc(SCc3cccc(C(=O)O)c3)o2)c1	RORg inh inconclusive, VP16 counter 7.1µM
Oc1ccc(Br)cc1-c1n[nH]c(=S)n1Cc1ccccc1	RORg inh 10µM
COC(=O)c1ccc2c(=O)[nH]c(CCl)nc2c1	RORg inh 12.6µM
O=C(C1CCC1)N1CCc2cc(S(=O)(=O)N3CCN(c4ccccn4)CC3)ccc21	ELG1 repair inh 18µM
Cc1cc(C)c2nc(NNC(=O)c3ccc(S(=O)(=O)N4CC(C)CC(C)C4)cc3)sc2c1 (stereo unspecified)	RORg inh 2µM, VP16 counter 7.94µM
CC(C)c1ccc(N=C2NN=C(c3cccs3)CS2)cc1	RORg inh 13µM, VP16 counter inconclusive, ELG1 repair inh inconclusive
COc1ccc(/C=N\NC(=O)c2ccccc2F)cc1COc1ccc(F)cc1F	RORg inh 16µM, VP16 counter 20µM
CC(C)(C)OC(=O)C[C@H]1C/C=C\C[C@@H](CC(=O)N(CCO)Cc2ccccc2)C(=O)NC[C@H](c2ccccc2)OC1=O	ELG1 repair inh 18µM (no result: RORg inh, VP16 counter)
Cc1nn2c(NCC(C)C)c3c(nc2c1-c1ccccc1)CCC3	RORg inh inconclusive
CCCc1nnc(NC(=O)c2cccc(OC)c2)s1	RORg inh 7.1µM, ELG1 repair inh inconclusive
CCOC(=O)C1=CN(Cc2cccc(-c3ccc(Cl)nc3)c2)S(=O)(=O)N(C)C1C (stereo unspecified)	ELG1 repair inh inconclusive (no result: RORg inh, VP16 counter)
O=C(N/N=C/C1CC=CCC1)c1ccc(O)cc1O (stereo unspecified)	RORg inh 1.1µM, VP16 counter 2.8µM
Clc1ccc(-c2csc(NNC3=NCCCCC3)n2)cc1	RORg inh 5.6µM, VP16 counter inconclusive, ELG1 repair inh inconclusive
Cc1c(C(C)CCCO)oc(=O)c2c1Oc1c(C)c(C(C)C[C@H](C)O)oc(=O)c1C2 (stereo partly specified)	none (no result: RORg inh, VP16 counter)
COCCCNC(=O)c1cc2c(-c3cccc(OC)c3)nn(C)c2s1	ELG1 repair inh 12µM
C/C(=N/NC(=O)c1ccco1)c1ccc(Br)s1	RORg inh 13µM, VP16 counter inconclusive, ELG1 repair inh inconclusive
CCNC(=S)N/N=C/c1ccco1	B2AR arrestin inconclusive, RORg inh 2.2µM, VP16 counter 3.2µM
CC(C)(C)c1ccc(-n2ncc3c2CCCC3NC(=O)C2=NNC(=O)CC2)cc1 (stereo unspecified)	VP16 counter inconclusive, ELG1 repair inh inconclusive
CC(C)C[C@H](NC(=O)[C@H](CO)NC(=O)CNC(=O)[C@H](CCCCN)NC(=O)[C@H](CCCN=C(N)N)NC(=O)[C@H](C)NC(=O)[C@H](Cc1ccccc1)NC(=O)[C@@H](N)CCCN=C(N)N)C(=O)N[C@@H](CCCN=C(N)N)C(=O)N[C@@H](CCC(N)=O)C(=O)N[C@@H](CCCCN)C(=O)N[C@@H](CC(N)=O)C(=O)N[C@H](C(=O)O)C(C)C	none (no result: B2AR arrestin, ELG1 repair inh, TSHR antagonist)
COc1ccc(-c2cc(=S)ss2)cc1	RORg inh inconclusive (no result: B2AR arrestin, ELG1 repair inh, TSHR antagonist)
COc1cc2c(cc1OC)C1(Nc3c-2c(Cc2ccccc2)nn3-c2ccccc2)C(=O)Nc2ccccc21 (stereo unspecified)	ELG1 repair inh 13µM
Cc1ccc(C2=NC(C)(C)NC2=O)cc1	none
Cc1ccccc1N1CN(Cc2ccco2)CNC1=S	RORg inh 10µM, VP16 counter inconclusive
NS(=O)(=O)c1ccc(CNC(=S)Nc2ccc(F)c(Cl)c2)cc1	VP16 counter inconclusive, ELG1 repair inh inconclusive
O=[N+]([O-])c1cc(Br)c(O)c(/C=N/Nc2nnnn2-c2cccc3ccccc23)c1	RORg inh 3.16µM, VP16 counter 6.31µM, TSHR antagonist -74.5
O=C(O)CCCCCCCCc1cn(Cc2ccc(C(=O)c3ccccc3)cc2)nn1	none
O=C(N/N=C/C1CC=CCC1)c1cc2ccccc2cc1O (stereo unspecified)	RORg inh 10µM, VP16 counter inconclusive
Fc1ccccc1CNc1cc(Cl)cc(Cl)c1	RORg inh inconclusive, ELG1 repair inh inconclusive
Oc1ccccc1-c1n[nH]c(=S)n1Cc1ccccc1	RORg inh 11µM
COc1ccc(-c2cc(=O)c3c(O)c(OC)c(O)cc3o2)cc1	RORg inh inconclusive, VP16 counter 10µM, ELG1 repair inh inconclusive
C#Cc1ccc2c(c1)C(=O)N(C)Cc1c(C(=O)OCCCOC(=O)c3ncn4c3CN(C)C(=O)c3cc(C#C)ccc3-4)ncn1-2	none (no result: B2AR arrestin, ELG1 repair inh, TSHR antagonist)
CCOC(=O)c1cc(CC)sc1NC(=O)c1ccc2c(c1)OCCO2	none
O=C(NCCc1ccc(F)cc1)Nc1ccccc1Cl	none
Cc1cccc(-n2ncc3c(N4CCCC4)ncnc32)c1	RORg inh inconclusive, VP16 counter inconclusive, ELG1 repair inh inconclusive
O=C1N=C(N2CCOCC2)S/C1=C\c1ccc(-c2ccccc2Cl)o1	ELG1 repair inh inconclusive
O=C(O)Cc1c(Cl)ccc(Cl)c1Cl	none (no result: B2AR arrestin, ELG1 repair inh, TSHR antagonist)
CCOc1ccc(S(=O)(=O)N2CCN(CC(O)COc3cccc([N+](=O)[O-])c3)CC2)cc1 (stereo unspecified)	ELG1 repair inh 14.6µM
CCCCCC(=O)NC(=S)Nc1ccccc1C(=O)OC	RORg inh 14µM, VP16 counter inconclusive (no result: B2AR arrestin, ELG1 repair inh, TSHR antagonist)
Cc1ccc(S(=O)(=O)N2CCOC2CNC(=O)C(=O)NCc2ccc3c(c2)OCO3)cc1 (stereo unspecified)	ELG1 repair inh inconclusive
NC(=S)Nc1cccc2cc3ccccc3cc12	RORg inh 12.6µM
CCN1C/C(=N\S(=O)(=O)/N=C2\CN(CC)C(=O)N2CC)N(CC)C1=O	RORg inh 10µM
CC(=O)c1ccc(-n2c(SCC(=O)c3c[nH]c4ccccc34)nc3ccccc3c2=O)cc1	RORg inh 1.41µM, ELG1 repair inh inconclusive
CCCCNS(=O)(=O)c1ccc2nc(SCC(N)=O)[nH]c2c1	none
C/C(=N/NC(=O)c1cc(-c2ccccc2)nc2c(Cl)cccc12)c1cccnc1	RORg inh 18µM, VP16 counter 11µM, ELG1 repair inh inconclusive
CCOP(=O)(OCC)C(NC(=O)c1cc([N+](=O)[O-])cc([N+](=O)[O-])c1)C(F)(F)F (stereo unspecified)	none
COc1ccc(-n2ncc3c(NC(C)C)ncnc32)cc1	RORg inh 11µM, VP16 counter inconclusive, ELG1 repair inh inconclusive
C=C1C[C@@]23CC[C@H]4[C@@](C)(CCC[C@@]4(C)C(=O)O)[C@@H]2CC[C@]1(O)C3	none (no result: B2AR arrestin, RORg inh, VP16 counter, ELG1 repair inh)
Cn1cc(-c2nnc(-c3ccccc3)o2)c2ccccc21	RORg inh 1.41µM, VP16 counter inconclusive, ELG1 repair inh inconclusive
Cn1cccc1/C=C1\CC(C(C)(C)C)C/C(=C\c2cccn2C)C1=O (stereo unspecified)	RORg inh inconclusive, VP16 counter 5µM, ELG1 repair inh inconclusive
COc1ccc(/C=C/c2nc(S(=O)(=O)c3ccccc3)c(N(C)C)o2)cc1	ELG1 repair inh inconclusive
CC(=O)Nc1nc2ccccc2n1Cc1ccccc1Cl	RORg inh 0.891µM, VP16 counter 2.24µM, ELG1 repair inh inconclusive

Bioassay records: PubChem BioAssay, National Center for Advancing Translational Sciences (NCATS)
